# Assay results published in PubChem BioAssay (NCI).
# The panel holds about 79,000 compounds, 15% with a hit somewhere; the sample as a whole holds those more often. Values without a mark were called inactive. Calls of active or inactive are those of the source. Cut-off read from the data, not from the text of the source: active = growth inhibition above about 70%; inactive = the rest.
# Columns and labels:
# [1] = NCI Yeast Anticancer Drug Screen. Data for the rad50EPP+ strain (AID 151);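 note: 0% = growth of vehicle-treated control cultures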; settings: S. cerevisiae rad50 mutant strain, stronger effect = higher value
# Method in brief: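 In this screen, rad50EPP+ yeast were exposed to compounds. Growth inhibition was scored against vehicle-treated controls.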
# [2] = NCI Yeast Anticancer Drug Screen. Data for the mgt1 strain (AID 153); settings: S. cerevisiae mgt1 mutant growth inhibition, stronger effect = higher value
# Method in brief: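 mgt1 strain exposed; growth vs vehicle control recorded as inhibition.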
# [3] = NCI Yeast Anticancer Drug Screen. Data for the rad50 strain (AID 155);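 note: 0% = growth of vehicle-only cultures of the same strain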; settings: S. cerevisiae rad50 strain growth inhibition, stronger effect = higher value
# Method in brief: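 Readout: growth inhibition relative to vehicle-treated cultures. Compound exposure was carried out in a genetically defined yeast strain deficient in DNA damage repair.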
# [4] = NCI Yeast Anticancer Drug Screen. Data for the mec2-1 strain (AID 157); settings: S. cerevisiae mec2-1 strain, stronger effect = higher value
# Method in brief: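 Vehicle-treated cultures served as reference for growth inhibition of compound-exposed mec2-1 yeast.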
# [5] = NCI Yeast Anticancer Drug Screen. Data for the sgs1 mgt1 strain (AID 161);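 note: 0% = growth of cultures given vehicle only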; settings: S. cerevisiae sgs1 mgt1 strain, stronger effect = higher value
# Method in brief: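 Genetically altered yeast, compound exposure, growth inhibition relative to vehicle.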
# [6] = NCI Yeast Anticancer Drug Screen. Data for the CLN2oe strain (AID 163);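 note: 0% = growth of vehicle-only control cultures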; settings: S. cerevisiae CLN2oe strain, stronger effect = higher value
# Method in brief: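 Inhibition relative to vehicle-treated yeast is reported. Cells: strain with genetic alteration in cell-cycle control, grown with compound.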
# [7] = NCI Yeast Anticancer Drug Screen. Data for the cln2 rad14 strain (AID 165);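 note: 0% = growth equal to vehicle treated cultures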; settings: S. cerevisiae cln2 rad14 strain, stronger effect = higher value
# Method in brief: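 Each compound was tested on cln2 rad14 yeast. Inhibition of growth was calculated against vehicle-exposed controls.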
# [8] = NCI Yeast Anticancer Drug Screen. Data for the bub3 strain (AID 167); settings: S. cerevisiae bub3 mutant strain, stronger effect = higher value
# Method in brief: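 Readout: yeast growth inhibition, expressed relative to vehicle-only wells. The test organism is a mutant strain from a panel with lesions in DNA repair or checkpoint genes.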
# [9] = NCI Yeast Anticancer Drug Screen. Data for the wt2 strain (AID 169);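 note: 0% = growth of vehicle-treated yeast cultures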; settings: S. cerevisiae wt2 strain growth inhibition, stronger effect = higher value
# Method in brief: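 Inhibition of yeast growth was determined after compound treatment, normalised to controls receiving only vehicle.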
# [10] = NCI Yeast Anticancer Drug Screen. Data for the mlh1 strain (AID 171);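 note: 0% = growth of vehicle-treated control cultures of the same strain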; settings: S. cerevisiae mlh1 strain growth inhibition, stronger effect = higher value
# Method in brief: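 Vehicle-normalised growth inhibition of a repair- or checkpoint-altered yeast strain following compound treatment.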
# [11] = NCI Yeast Anticancer Drug Screen. Data for the sgs1 strain (AID 173);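 note: 0% = growth of vehicle-only control cultures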; settings: S. cerevisiae sgs1 mutant, stronger effect = higher value
# Method in brief: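 Screen format: yeast with repair or checkpoint alterations, compound exposure, growth read relative to vehicle.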
# [12] = NCI Yeast Anticancer Drug Screen. Data for the mlh1 rad18 strain (AID 175); settings: S. cerevisiae mlh1 rad18 strain growth inhibition, stronger effect = higher value
# Method in brief: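 Vehicle-treated cultures served as the reference for growth inhibition in a yeast strain carrying DNA damage repair alterations exposed to each compound.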
# [13] = NCI Yeast Anticancer Drug Screen. Data for the rad18 strain (AID 177); settings: S. cerevisiae rad18 mutant growth inhibition, stronger effect = higher value
# Method in brief: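 Test articles were incubated with altered yeast defective in DNA damage repair. Results are given as inhibition of growth versus vehicle.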
# [14] = NCI Yeast Anticancer Drug Screen. Data for the wt1 strain (AID 149);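 note: 0% = growth of vehicle-treated wt1 cultures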; settings: S. cerevisiae wt1 strain (SPY 50644) growth inhibition, stronger effect = higher value
# Method in brief: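 Growth inhibition read against vehicle controls after compound exposure of the wt1 yeast strain.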
# [15] = NCI Yeast Anticancer Drug Screen. Data for the rad14 strain (AID 159);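 note: 0% = growth of vehicle-treated control cultures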; settings: S. cerevisiae rad14 strain growth inhibition, stronger effect = higher value
# Method in brief: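 Growth inhibition vs vehicle controls; genetically altered yeast strain (DNA damage repair defect) treated with test compounds.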
# [16] = at 5.0 µM (retest, dose inferred, filed as 0.5)
# [17] = at 50.0 µM (retest, dose inferred, filed as 5.0)
smiles,measurement,setting,value
c1cc2ccc3cc4ncccc4c4ccc(c1)c2c34,growth inhibition,[1]; at 1.2 µM,8%
same,growth inhibition,[1]; at 3.7 µM,35%
same,growth inhibition,[1]; at 11.0 µM,73% (active)
same,growth inhibition,[1]; at 33.0 µM,92% (active)
same,growth inhibition,[1]; at 100.0 µM,92% (active)
same,growth inhibition,[2]; at 1.2 µM,-2%
same,growth inhibition,[2]; at 3.7 µM,-1%
same,growth inhibition,[2]; at 11.0 µM,11%
same,growth inhibition,[2]; at 33.0 µM,76% (active)
same,growth inhibition,[2]; at 100.0 µM,84% (active)
same,growth inhibition,[3]; at 1.2 µM,2%
same,growth inhibition,[3]; at 3.7 µM,13%
same,growth inhibition,[3]; [16],74% (active)
same,growth inhibition,[3]; at 11.0 µM,70% (active)
same,growth inhibition,[3]; at 33.0 µM,93% (active)
same,growth inhibition,[3]; [17],96% (active)
same,growth inhibition,[3]; at 50.0 µM,97.9% (active)
same,growth inhibition,[3]; at 100.0 µM,93% (active)
same,growth inhibition,[4]; at 1.2 µM,-2%
same,growth inhibition,[4]; at 3.7 µM,1%
same,growth inhibition,[4]; [16],23%
same,growth inhibition,[4]; at 11.0 µM,13%
same,growth inhibition,[4]; at 33.0 µM,65%
same,growth inhibition,[4]; [17],97% (active)
same,growth inhibition,[4]; at 50.0 µM,97.5% (active)
same,growth inhibition,[4]; at 100.0 µM,82% (active)
same,growth inhibition,[5]; [16],34%
same,growth inhibition,[5]; [17],93% (active)
same,growth inhibition,[5]; at 50.0 µM,98.2% (active)
same,growth inhibition,[6]; at 1.2 µM,-3%
same,growth inhibition,[6]; at 3.7 µM,-3%
same,growth inhibition,[6]; at 11.0 µM,1%
same,growth inhibition,[6]; at 33.0 µM,21%
same,growth inhibition,[6]; at 100.0 µM,65%
same,growth inhibition,[7]; [16],15%
same,growth inhibition,[7]; [17],90% (active)
same,growth inhibition,[7]; at 50.0 µM,92.3% (active)
same,growth inhibition,[8]; at 1.2 µM,-2%
same,growth inhibition,[8]; at 3.7 µM,1%
same,growth inhibition,[8]; [16],27%
same,growth inhibition,[8]; at 11.0 µM,36%
same,growth inhibition,[8]; at 33.0 µM,84% (active)
same,growth inhibition,[8]; [17],96% (active)
same,growth inhibition,[8]; at 50.0 µM,98.9% (active)
same,growth inhibition,[8]; at 100.0 µM,90% (active)
same,growth inhibition,[9]; at 1.2 µM,0%
same,growth inhibition,[9]; at 3.7 µM,0%
same,growth inhibition,[9]; at 11.0 µM,15%
same,growth inhibition,[9]; at 33.0 µM,53%
same,growth inhibition,[9]; at 100.0 µM,85% (active)
same,growth inhibition,[10]; at 1.2 µM,-2%
same,growth inhibition,[10]; at 3.7 µM,0%
same,growth inhibition,[10]; at 11.0 µM,22%
same,growth inhibition,[10]; at 33.0 µM,83% (active)
same,growth inhibition,[10]; at 100.0 µM,88% (active)
same,growth inhibition,[11]; at 1.2 µM,-2%
same,growth inhibition,[11]; at 3.7 µM,0%
same,growth inhibition,[11]; at 11.0 µM,25%
same,growth inhibition,[11]; at 33.0 µM,83% (active)
same,growth inhibition,[11]; at 100.0 µM,85% (active)
same,growth inhibition,[12]; [16],32%
same,growth inhibition,[12]; [17],97% (active)
same,growth inhibition,[12]; at 50.0 µM,97.8% (active)
same,growth inhibition,[13]; at 1.2 µM,4%
same,growth inhibition,[13]; at 3.7 µM,7%
same,growth inhibition,[13]; at 11.0 µM,35%
same,growth inhibition,[13]; at 33.0 µM,87% (active)
same,growth inhibition,[13]; at 100.0 µM,90% (active)
CCCC(=O)OC(OC(=O)CCC)c1ccc([N+](=O)[O-])o1,growth inhibition,[14]; at 1.2 µM,-3%
same,growth inhibition,[14]; at 3.7 µM,-2%
same,growth inhibition,[14]; at 11.0 µM,-1%
same,growth inhibition,[14]; at 33.0 µM,2%
same,growth inhibition,[14]; at 100.0 µM,11%
same,growth inhibition,[3]; at 1.2 µM,-2%
same,growth inhibition,[3]; at 3.7 µM,-1%
same,growth inhibition,[3]; [16],22%
same,growth inhibition,[3]; at 11.0 µM,10%
same,growth inhibition,[3]; at 33.0 µM,47%
same,growth inhibition,[3]; [17],34%
same,growth inhibition,[3]; at 50.0 µM,63.9%
same,growth inhibition,[3]; at 100.0 µM,83% (active)
same,growth inhibition,[4]; at 1.2 µM,-4%
same,growth inhibition,[4]; at 3.7 µM,-1%
same,growth inhibition,[4]; [16],17%
same,growth inhibition,[4]; at 11.0 µM,2%
same,growth inhibition,[4]; at 33.0 µM,5%
same,growth inhibition,[4]; [17],8%
same,growth inhibition,[4]; at 50.0 µM,-1.45%
same,growth inhibition,[4]; at 100.0 µM,20%
same,growth inhibition,[15]; at 1.2 µM,-6%
same,growth inhibition,[15]; at 3.7 µM,-4%
same,growth inhibition,[15]; at 11.0 µM,1%
same,growth inhibition,[15]; at 33.0 µM,7%
same,growth inhibition,[15]; at 100.0 µM,26%
same,growth inhibition,[6]; at 1.2 µM,-1%
same,growth inhibition,[6]; at 3.7 µM,-8%
same,growth inhibition,[6]; at 11.0 µM,-10%
same,growth inhibition,[6]; at 33.0 µM,-5%
same,growth inhibition,[6]; at 100.0 µM,8%
same,growth inhibition,[7]; [16],1%
same,growth inhibition,[7]; [17],8%
same,growth inhibition,[7]; at 50.0 µM,12.1%
same,growth inhibition,[8]; at 1.2 µM,-4%
same,growth inhibition,[8]; at 3.7 µM,-5%
same,growth inhibition,[8]; [16],2%
same,growth inhibition,[8]; at 11.0 µM,-4%
same,growth inhibition,[8]; at 33.0 µM,-3%
same,growth inhibition,[8]; [17],7%
same,growth inhibition,[8]; at 50.0 µM,14.4%
same,growth inhibition,[8]; at 100.0 µM,3%
same,growth inhibition,[9]; at 1.2 µM,-3%
same,growth inhibition,[9]; at 3.7 µM,-3%
same,growth inhibition,[9]; at 11.0 µM,-3%
same,growth inhibition,[9]; at 33.0 µM,1%
same,growth inhibition,[9]; at 100.0 µM,11%
same,growth inhibition,[10]; at 1.2 µM,-5%
same,growth inhibition,[10]; at 3.7 µM,-2%
same,growth inhibition,[10]; at 11.0 µM,0%
same,growth inhibition,[10]; at 33.0 µM,7%
same,growth inhibition,[10]; at 100.0 µM,20%
same,growth inhibition,[11]; at 1.2 µM,-1%
same,growth inhibition,[11]; at 3.7 µM,1%
same,growth inhibition,[11]; at 11.0 µM,7%
same,growth inhibition,[11]; at 33.0 µM,21%
same,growth inhibition,[11]; at 100.0 µM,61%
same,growth inhibition,[12]; [16],22%
same,growth inhibition,[12]; [17],71% (active)
same,growth inhibition,[12]; at 50.0 µM,35.1%
same,growth inhibition,[13]; at 1.2 µM,1%
same,growth inhibition,[13]; at 3.7 µM,14%
same,growth inhibition,[13]; at 11.0 µM,42%
same,growth inhibition,[13]; at 33.0 µM,85% (active)
same,growth inhibition,[13]; at 100.0 µM,94% (active)
O=S(=O)(CCC[C@H]1[C@@H](CCOCc2ccccc2)C2CCCN1O2)c1ccccc1 (stereo partly drawn),growth inhibition,[14]; at 1.2 µM,2%
same,growth inhibition,[14]; at 3.7 µM,2%
same,growth inhibition,[14]; at 11.0 µM,1%
same,growth inhibition,[14]; at 33.0 µM,1%
same,growth inhibition,[14]; at 100.0 µM,19%
same,growth inhibition,[3]; at 1.2 µM,-3%
same,growth inhibition,[3]; at 3.7 µM,-13%
same,growth inhibition,[3]; [16],-9%
same,growth inhibition,[3]; at 11.0 µM,-13%
same,growth inhibition,[3]; at 33.0 µM,10%
same,growth inhibition,[3]; [17],-11%
same,growth inhibition,[3]; at 50.0 µM,-4.6%
same,growth inhibition,[3]; at 100.0 µM,22%
same,growth inhibition,[4]; at 1.2 µM,4%
same,growth inhibition,[4]; at 3.7 µM,4%
same,growth inhibition,[4]; [16],-9%
same,growth inhibition,[4]; at 11.0 µM,5%
same,growth inhibition,[4]; at 33.0 µM,13%
same,growth inhibition,[4]; [17],-22%
same,growth inhibition,[4]; at 50.0 µM,-19.2%
same,growth inhibition,[4]; at 100.0 µM,27%
same,growth inhibition,[15]; at 1.2 µM,1%
same,growth inhibition,[15]; at 3.7 µM,-3%
same,growth inhibition,[15]; at 11.0 µM,3%
same,growth inhibition,[15]; at 33.0 µM,10%
same,growth inhibition,[15]; at 100.0 µM,25%
same,growth inhibition,[5]; [16],9%
same,growth inhibition,[5]; [17],20%
same,growth inhibition,[5]; at 50.0 µM,-23.6%
same,growth inhibition,[6]; at 1.2 µM,1%
